Experimental data published in PubChem BioAssay AID1159580 (chemical genetic matrix, 2015).
Values joined by “and” are separate entries in the source; they are usually repeats but may differ in a detail not shown here. Equal entries are not always repeated. Among all 5,500 compounds or so, about 2,000 (36%) were called active. Roughly 18% stayed inconclusive and do not appear here. Cut-off read from the data, not from the text of the source: active = normalized growth mostly below about 0.91 (no sharp cut-off); inconclusive = no clear call, values can overlap the other calls; inactive = mostly above about 0.92. The list shows a part of the results.

Assay: chemical genetic growth profiling, strain panel (AID 1159580);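 note: tested at 20 µM; growth read once vehicle control cultures reached saturation at 30 °C; 1 = growth at the plate median or of vehicle wells; lower values mean less growth of the strain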
Settings: S. cerevisiae deletion strains, growth OD

Measured: normalized growth

COc1ccc(C(=O)CC(=O)c2ccc(C(C)(C)C)cc2)cc1
active: locus YJL164C, strain tpk1, active compounds read low 0.913
inactive: locus YAL013W, strain DEP1, active compounds read low 0.998 | locus YAL021C, strain ccr4, active compounds read low 0.999 | locus YAL026C, strain drs2, active compounds read low 0.996 | locus YAL030W, strain snc1, active compounds read low 0.993 | locus YBL061C, strain skt5, active compounds read low 0.99 | locus YBR009C, strain hhf1, active compounds read low 0.976 | locus YBR021W, strain FUR4, active compounds read low 0.979 | locus YBR023C, strain chs3, active compounds read low 0.987 | locus YBR171W, strain sec66, active compounds read low 1.03 | locus YBR229C, strain ROT2, active compounds read low 0.997 | locus YBR231C, strain swc5, active compounds read low 0.997 | locus YBR279W, strain paf1, active compounds read low 0.991 | locus YCL011C, strain gbp2, active compounds read low 0.995 | locus YCL016C, strain dcc1, active compounds read low 0.984 | locus YCL029C, strain bik1, active compounds read low 1.01 | locus YCL069W, strain vba3, active compounds read low 0.993 | locus YCR088W, strain abp1, active compounds read low 0.99 | locus YDL005C, strain med2, active compounds read low 0.983 | locus YDL035C, strain GPR1, active compounds read low 0.954 | locus YDL040C, strain nat1, active compounds read low 0.98 | locus YDL074C, strain BRE1, active compounds read low 0.933 | locus YDL101C, strain DUN1, active compounds read low 0.99 | locus YDL134C, strain PPH21, active compounds read low 1.01 | locus YDL185W, strain tfp1, active compounds read low 1 | locus YDL192W, strain arf1, active compounds read low 1 | locus YDR001C, strain nth1, active compounds read low 0.995 | locus YDR069C, strain doa4, active compounds read low 0.989 | locus YDR101C, strain arx1, active compounds read low 1 | locus YDR137W, strain rgp1, active compounds read low 0.918 | locus YDR150W, strain NUM1, active compounds read low 0.999 | locus YDR159W, strain sac3, active compounds read low 1.01 | locus YDR162C, strain NBP2, active compounds read low 0.851 | locus YDR195W, strain ref2 1.01 | locus YDR297W, strain sur2, active compounds read low 1 | locus YDR318W, strain mcm21, active compounds read low 0.994 | locus YDR334W, strain swr1, active compounds read low 1.02 | locus YDR335W, strain msn5, active compounds read low 1 | locus YDR388W, active compounds read low 1.01 | locus YDR392W, strain spt3, active compounds read low 1.02 | locus YDR502C, strain sam2, active compounds read low 1.01 | locus YEL003W, strain gim4, active compounds read low 0.992 | locus YEL037C, strain rad23, active compounds read low 0.992 | locus YEL061C, strain CIN8 (second series), active compounds read low 0.976 | locus YEL061C, strain CIN8, active compounds read low 0.96 | locus YER015W, strain faa2, active compounds read low 0.997 | locus YER016W, strain bim1, active compounds read low 0.983 | locus YER110C, active compounds read low 1.01 | locus YER111C, strain swi4, active compounds read low 0.995 | locus YER155C, strain BEM2 (second series), active compounds read low 1.01 | locus YER155C, strain BEM2, active compounds read low 0.94 | locus YER167W, strain BCK2, active compounds read low 0.987 | locus YFR010W, strain ubp6, active compounds read low 1 | locus YGL078C, strain dbp3, active compounds read low 0.996 | locus YGL086W, strain mad1, active compounds read low 0.991 | locus YGL167C, strain pmr1, active compounds read low 0.982 | locus YGL173C, strain kem1, active compounds read low 0.989 | locus YGL227W, strain vid30, active compounds read low 0.982 | locus YGL240W, strain doc1, active compounds read low 0.986 | locus YGL248W, strain PDE1, active compounds read low 0.986 | locus YGL253W, strain hxk2, active compounds read low 0.99 | locus YGR078C, strain PAC10, active compounds read low 0.931 | locus YGR135W, strain pre9, active compounds read low 0.997 | locus YGR229C, strain SMI1, active compounds read low 0.83 | locus YGR252W, strain gcn5, active compounds read low 1.02 | locus YHR013C, strain ard1, active compounds read low 0.945 | locus YHR027C, strain rpn1, active compounds read low 0.992 | locus YHR030C, strain SLT2, active compounds read low 0.929 and 0.981 | locus YHR079C, strain IRE1 (second series), active compounds read low 1 | locus YHR079C, strain IRE1, active compounds read low 0.984 | locus YHR094C, strain hxt1, active compounds read low 1 | locus YHR129C, strain ARP1, active compounds read low 1 | locus YHR142W, strain chs7, active compounds read low 0.956 | locus YHR200W, strain rpn10, active compounds read low 1 | locus YIL066C, strain RNR3, active compounds read low 0.992 | locus YIL073C, strain SPO22, active compounds read low 0.872 | locus YIL125W, strain kgd1, active compounds read low 0.993 | locus YIR030C, strain dcg1, active compounds read low 0.998 | locus YJL092W, strain hpr5, active compounds read low 0.993 | locus YJL095W, strain BCK1 (second series), active compounds read low 0.967 | locus YJL095W, strain BCK1, active compounds read low 0.958 and 0.995 | locus YJL115W, strain asf1, active compounds read low 1.01 | locus YJL129C, strain trk1, active compounds read low 0.918 | locus YJL134W, strain LCB3, active compounds read low 1 | locus YJL154C, strain vps35, active compounds read low 0.993 | locus YJL166W, strain qcr8, active compounds read low 0.976 | locus YJL168C, strain set2, active compounds read low 1 | locus YJL187C, strain SWE1 (second series), active compounds read low 1.01 | locus YJL187C, strain SWE1, active compounds read low 1 | locus YJR043C, strain POL32, active compounds read low 1 | locus YJR066W, strain TOR1, active compounds read low 0.97
